Hits are enriched below; roughly 2% of the tested compounds scored in any of these assays.
M1 PAM parental: M1 PAM counterscreen hit in parental CHO-K1 cells | ATP EC20, Fluo-8 calcium fluorescence; 0% at ATP EC20, 100% at ATP max | activation, % at 3 µM | actives 0.02% (n = 360,000);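 active = activation above the run cutoff, the mean activation of all test compounds plus 3 SD, cut at about 40% in these data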;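 also: peak over basal fluorescence ratio in a 140 s read after ATP addition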
M4 PAM: positive allosteric modulators of human muscarinic M4 receptor; activation, % at 3 µM; actives 0.4% (n = 360,000); P08173; CHO-K1 hM4/Gqi5, Fluo-8 calcium fluorescence, ACh EC20; 0% = ACh EC20, 100% = maximal ACh;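 active = activation above its plate's cutoff, the mean activation of sample wells plus 3 SD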
Target sequence (P08173 whole entry, looked up): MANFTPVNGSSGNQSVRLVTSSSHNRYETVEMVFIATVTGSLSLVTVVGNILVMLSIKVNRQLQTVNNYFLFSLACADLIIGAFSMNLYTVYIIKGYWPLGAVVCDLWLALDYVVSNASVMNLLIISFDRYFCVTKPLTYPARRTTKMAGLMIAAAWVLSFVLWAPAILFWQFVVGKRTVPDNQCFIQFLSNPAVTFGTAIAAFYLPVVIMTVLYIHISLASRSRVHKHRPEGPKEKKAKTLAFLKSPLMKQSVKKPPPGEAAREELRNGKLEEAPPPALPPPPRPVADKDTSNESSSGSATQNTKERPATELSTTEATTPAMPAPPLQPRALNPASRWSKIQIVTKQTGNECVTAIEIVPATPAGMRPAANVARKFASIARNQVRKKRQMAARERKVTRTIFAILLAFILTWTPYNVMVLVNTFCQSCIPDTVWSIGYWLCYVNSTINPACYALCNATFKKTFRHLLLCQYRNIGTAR
CHO-K1 Ca antag: counter-screen for M1 antagonists: effect in parental CHO-K1 cells. actives 0.6% (n = 360,000). inhibition, % at 3 µM. ATP-induced calcium, Fluo-8 fluorescence. AID 602250;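 active = inhibition above a per-plate cutoff, the plate's mean sample inhibition plus 3 SD, cut at about 24% in these data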
M4 antag: antagonists of human muscarinic M4 receptor (CHRM4); CHO-hM4 cells, ACh EC80, Fluo-8 calcium fluorescence; AID 624125; inhibition, % at 3 µM; actives 0.73% (n = 360,000); P08173;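 active = inhibition above its plate's cutoff, the mean inhibition of sample wells plus 3 SD, cut at about 27% in these data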
CHRM4 agonist: CHRM4 agonism in calcium assay; AID 624127; actives 0.14% (n = 360,000); P08173; CHO-K1 hM4/Gqi5, Fluo-8 calcium fluorescence; vehicle 0%, full acetylcholine response 100%; activation, % at 3 µM;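 active = activation above the run mean over all test wells plus 3 SD, cut at about 32% in these data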;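 also: peak over basal fluorescence ratio per well then scaled between controls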
M1 ag parental: M1 agonist counterscreen hit in parental CHO-K1 cells. Fluo-8 calcium fluorescence; scaled to maximal ATP response, vehicle zero. activation, % at 3 µM. AID 602248. actives 0.48% (n = 360,000); in the data active = activation above about 15%;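 also: untransfected CHO-K1 host cells lacking M1 receptor as counterscreen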
Each line names hits and unclear results; the compound was inactive in the other large screens.

COc1cc(CN2C[C@@H](CO)O[C@@H](n3cnc4c(Nc5ccccc5)ncnc43)C2)cc(OC)c1OC	CHO-K1 Ca antag 33.4
CC(C)CN1C(=O)C(=O)N(CC(=O)N2c3ccccc3NC(=O)CC2C)C1=O (stereo not drawn)	none
COCCN(C(=O)CSc1nc2ccccc2c(=O)n1CC(C)C)c1c(N)n(Cc2ccccc2)c(=O)[nH]c1=O	M1 ag parental 20
CCCSc1nc(NCc2ccco2)c2c3c(sc2n1)COC(C)(C)C3	M4 PAM 43
O=C(Nc1ncc(Cc2ccccc2)s1)C1CCCO1 (stereo not drawn)	none
CCOc1ccc2c(c1)N(C(=O)CN1C(=O)CCC1=O)C(C)(C)C=C2C	none
COCCCNC(=O)/C=C/[C@H]1O[C@@H](n2cnc3c(NC(=O)c4ccccc4)ncnc32)[C@H](O)[C@@H]1O	M4 PAM 22.8
O=C1NCCN1CCNc1nc(NCc2ccccc2)nc2ccsc12	CHO-K1 Ca antag 27.3, M4 antag 52.2, CHRM4 agonist 45.9, M1 ag parental 32.2
CCc1ccc(N=C2NC(=O)/C(=C/c3cc(OC)c(O)c(OC)c3)S2)cc1	none
Cc1ccc(Nc2nc(NCc3ccccc3)nc3ccsc23)c(C)c1	M4 antag 57.5, CHRM4 agonist 38.7
CC(=O)N1CCN(C(=O)c2c(-c3ccccc3)noc2C)CC1	none
Cc1cc(C)c(N(C(=O)c2csnn2)C(C(=O)NC(C)(C)C)c2ccncc2)c(C)c1 (stereo not drawn)	none
CCOC(=O)C1CCCN(c2ncnc3c2oc2ccccc23)C1 (stereo not drawn)	CHO-K1 Ca antag 24
CN1C(=S)N(c2cccnc2)C(=O)/C1=C\c1ccc(C(C)(C)C)cc1	none
COCCn1c(=NC(=O)C2COc3ccccc3O2)sc2cc(S(N)(=O)=O)ccc21 (stereo not drawn)	none
CCN(CC)CCN1C(=O)C(=O)/C(=C(/O)c2c(C)[nH]c(C(=O)OC)c2C)C1c1cccs1 (stereo not drawn)	none
CC(=O)Nc1cccc(-c2nc3ccccc3s2)c1	M1 ag parental 21
COC(=O)c1cc(OC)c(OC)cc1NC(=O)c1ccc(C)cc1	none
O=c1oc2c3c(nn2c2ccccc12)CCCC3	none
N#C/C=C(/N)c1ccc(Br)cc1	none
O=C(C1CC(=O)N(C2CCCC2)C1)N1CCN(c2ccccc2)CC1 (stereo not drawn)	CHO-K1 Ca antag 60
CCc1nc(SCC(=O)NCCc2ccccc2)c2oc3ccccc3c2n1	none
CC(NCC(O)COc1ccc2ccccc2c1)c1ccccc1 (stereo not drawn)	M1 ag parental 16
Cc1ccc(NC2SC(=O)N(Cc3cccc(C(=O)O)c3)C2=O)c(C)c1 (stereo not drawn)	none
Cc1cc(OCC(=O)NCCc2ccc(S(N)(=O)=O)cc2)c2c(C)c(C)c(=O)oc2c1	none
Cn1c(N)c(-c2ccccc2)c2ccc([N+](=O)[O-])cc2c1=O	CHRM4 agonist 55.9, M1 ag parental 15.5
CC(C)Nc1nc(NCCN2CCNC2=O)c2sccc2n1	none
CC(=O)Nc1ccc(NC(=O)CSc2nc3[nH]ncc3c(=O)n2-c2ccccc2)cc1	M4 PAM 20
O=C(CCS(=O)(=O)c1ccc(Br)cc1)Nc1ccccc1Cl	none
COc1ccc(-n2nc(C(=O)NCC(=O)Nc3cc(OC)c(OC)c(OC)c3)c3ccccc3c2=O)cc1OC	M4 antag 27
CCOC(=O)Nc1nnc(Cc2ccc(Cl)c(Cl)c2)s1	M4 PAM 22.3
O=C1NC(c2cccc([N+](=O)[O-])c2)Oc2ccccc21 (stereo not drawn)	CHO-K1 Ca antag 27
Cc1cn(S(=O)(=O)c2ccccc2[N+](=O)[O-])cn1	none
CN(C)CC/C=C1\c2cc(F)ccc2CSc2ccccc21	M4 antag 97
O=C(O)c1ccc2c(c1)C(=O)N(c1cccc(-c3nc4ccccc4s3)c1)C2=O	CHO-K1 Ca antag 24
Cc1ccc(S(=O)(=O)N/N=C/c2ccc(OC3CSC3)cc2)cc1	CHRM4 agonist 42.2, M1 ag parental 16.6
N=C1/C(=C\c2coc3ccccc3c2=O)C(=O)N=C2SC(c3ccncc3)=NN12	CHO-K1 Ca antag 28.8, M4 antag 28.3, CHRM4 agonist 41.2, M1 ag parental 69.2
O=C(Nc1ccccc1)C(=O)Nc1ccc2c(c1)N(C(=O)C1CC1)CCC2	M4 PAM 17.4
CC(C)CN(C(=O)CSc1nc2ccccc2c(=O)[nH]1)c1c(N)n(CC(C)C)c(=O)[nH]c1=O	M4 PAM 24
O=C(CC[C@H]1O[C@@H](n2cnc3c(NC(=O)c4ccccc4)ncnc32)[C@H](O)[C@@H]1O)NCC1CCN(Cc2ccccc2)CC1	CHO-K1 Ca antag 23.8
COc1cccc(-c2nnc(NC(=O)c3ccc(S(=O)(=O)N4CCOCC4)cc3)o2)c1	none
Oc1ccccc1N1CCN(C(=S)NCCc2ccccc2)CC1	CHO-K1 Ca antag 27.7
COc1ccccc1NC(=O)C1CCCN1S(=O)(=O)c1cccc2nsnc12 (stereo not drawn)	none
Cc1ccc(Nc2ncc3c(n2)CC(c2ccco2)CC3=O)c(C)c1 (stereo not drawn)	M4 PAM 29
CCc1ccc(CN2CCC(Oc3ccc(C(=O)N4CCCCC4)cc3)CC2)cc1	none
Cc1ccc(C(=O)N(Cc2ccccc2)C(C)(C)C)cc1C	M4 antag 36.6
COc1ccc(-c2nnc(SCC(=O)Nc3ccc(C(=O)O)cc3)n2-c2ccc(Cl)cc2)cc1	M4 PAM 13.2
CC(=O)Nc1ccc(S(=O)(=O)N2CCN(c3cc(C)ccc3C)CC2)cc1	none
O=S(=O)(NCc1cn2ccsc2n1)c1cccs1	none
Cc1ccc(S(=O)(=O)N2CCCCC2)cc1NC(=O)Nc1ccc(Cl)cc1Cl	none
CCCc1cc(=O)[nH]c(SCC(=O)Nc2cccc3ccccc23)n1	none
CCN(CC)c1ccc(C=Nc2cc(C)ccc2C)c(O)c1	M4 PAM 25
NC(=O)c1ccc[n+]([C@H]2O[C@@H](COP(=O)([O-])OP(=O)(O)OC[C@H]3O[C@@H](n4cnc5c(N)ncnc54)[C@H](O)[C@@H]3O)[C@H](O)[C@@H]2O)c1	CHRM4 agonist 80, M1 ag parental 27
O=C(O)c1ccc(Cl)c(S(=O)(=O)N(Cc2ccccc2)c2ccccc2)c1	none
CC(C)c1ccc(NC(=O)C[n+]2ccn(C3=C([O-])c4ccccc4C3=O)c2)cc1	M1 ag parental 18
COc1ccc(-n2c(COc3cccc4ccccc34)nnc2SC(C)C(=O)O)cc1 (stereo not drawn)	CHO-K1 Ca antag 32
CC1(C)CC[C@]2(C(=O)O)CC[C@]3(C)C(=CC[C@@H]4[C@@]5(C)CC[C@H](O[C@@H]6O[C@H](C(=O)O)[C@@H](O)[C@H](O[C@@H]7OC[C@H](O)[C@H](O)[C@H]7O)[C@H]6O)C(C)(C)[C@@H]5CC[C@]43C)[C@@H]2C1	CHO-K1 Ca antag 24.3
Cc1cc(OCCCCOc2ccc(S(N)(=O)=O)c(C)c2)ccc1S(N)(=O)=O	none
O=C(CN1CCCCC1)N1N=C(c2cccs2)CC1c1cccs1 (stereo not drawn)	M4 antag 45
O=C(COC(=O)c1ccc(Br)o1)Nc1ccc2c(c1)OCCO2	M4 PAM 26
Cc1cccc(OC(=O)C2C(c3ccccc3)C(C(=O)O)C2c2ccccc2)c1 (stereo not drawn)	M4 PAM 31.1

High-throughput results deposited in PubChem BioAssay by The Scripps Research Institute Molecular Screening Center.
